Test results as given in PubChem BioAssay (Tox21).
Inconclusive results are not listed. Calls of active or inactive are those of the source. Unless noted, calls come from the whole dose curve; as a rule, active = well fitted curve in the direction sought with a large enough effect in the repeat runs; inconclusive = weak or mixed curves; inactive = no such curve, though single readings can be large; an effect the other way counts as inactive or inconclusive.

Experiments:
[1] = qHTS assay to identify small molecule agonists of the estrogen receptor alpha (ER-alpha) signaling pathway in the presence of an antagonist - cell viability counter screen (AID 1259386);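 note: series mostly up to about 92 µM; cells exposed to compounds for 22 h at 37 °C before the viability read; nearly all actives have a fitted effect of over 30% in size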
Summary of the method: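 Fluorescent CellTiter-Fluor viability signal from VM7Luc4E2 cells, with the reagent added during the final hour of a 22hr compound exposure at 37C in the presence of 10.0nM ICI-182,780.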

[2] = molecular target: Progesterone receptor (Homo sapiens) (UniProt P06401); experiment: qHTS assay to identify small molecule agonists of the progesterone receptor (PR) signaling pathway (AID 1346784; calls by dose curve; note: nearly all actives have a fitted effect of over 30% in size)
Summary of the method: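 PR-UAS-bla HEK 293T cells carrying a UAS-driven beta-lactamase reporter were seeded in medium with 2% charcoal-stripped FBS, preincubated 6 hr at 37C, then exposed to compounds in DMSO for 16 hr; agonism was read by LiveBLAzer B/G FRET fluorescence.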

[3] = molecular target: Progesterone receptor (Homo sapiens) (UniProt P06401); experiment: qHTS assay to identify small molecule antagonists of the progesterone receptor (PR) signaling pathway (AID 1346795; active = well fitted inhibition curve with a large enough effect in the signal ratio in the repeat runs, not every such curve was filed as active; the % refers to the signal ratio)
Summary of the method: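 PR-UAS-bla HEK293T cells carrying a UAS-driven beta-lactamase reporter were plated in medium with 2% charcoal-stripped FBS and rested 6 hr at 37C. Compounds were added with 1 nM R5020 (final) for 16 hr, then FRET substrate loaded 2 hr at room temperature.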

[4] = qHTS assay to identify small molecule antagonists of the progesterone receptor (PR) signaling pathway - cell viability counter screen (AID 1346798); note: series mostly up to about 92 µM; nearly all actives have a fitted effect of over 50% in size
Summary of the method: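 PR-UAS-bla HEK293T cells in medium with 2% charcoal-stripped FBS were treated with compounds plus R5020 for 16 hr at 37C. Cell viability was then read by CellTiter-Glo luminescence after 30 min at room temperature in the same wells.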

[5] = qHTS assay to identify small molecule agonists of the progesterone receptor (PR) signaling pathway - cell viability counter screen (AID 1346799; calls by dose curve; note: nearly all actives have a fitted effect of over 45% in size)
Summary of the method: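 PR-UAS-bla HEK293T cells, 3,000 per well in medium with 2% charcoal-stripped FBS, were preincubated 6 hr at 37C, then exposed to compounds for 16 hr; viability was read as CellTiter-Glo luminescence after 30 min at room temperature.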

[6] = qHTS assay to identify small molecule antagonists of the TGF-beta/Smad signaling pathway - cell viability counter screen (AID 1346824); note: nearly all actives have a fitted effect of over 50% in size
Summary of the method: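 Cytotoxicity counter-screen run in the same wells as the beta-lactamase Smad reporter read: CellTiter-Glo luminescence after 30 min at room temperature. HEK 293T SBE-bla cells had 5 hr compound exposure at 37 C with TGF-beta1 (0.25 ng/mL stock).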

[7] = qHTS assay to identify small molecule agonists of the TGF-beta/Smad signaling pathway - cell viability counter screen (AID 1346829); note: top concentration of the series differs between compounds; nearly all actives have a fitted effect of over 45% in size
Summary of the method: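 Here the cytotoxicity of library compounds is measured in SBE-bla HEK 293T cells treated for 5 hr, using CellTiter-Glo added to wells already read for the beta-lactamase reporter.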

[8] = qHTS assay to identify small molecule agonists of the TGF-beta/Smad signaling pathway (AID 1346859; active = well fitted activation curve with a large enough effect in the signal ratio in the repeat runs, not every such curve was filed as active; the % refers to the signal ratio; note: series mostly up to about 77 µM)
Summary of the method: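 HEK 293T cells stably carrying a beta-lactamase reporter driven by the Smad binding element were seeded overnight, exposed to DMSO-dissolved compounds for 5 hr at 37 C, 5% CO2, then loaded with FRET substrate for 2 hr at room temperature.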

[9] = molecular target: Thyrotropin-releasing hormone receptor (Homo sapiens) (UniProt P34981); experiment: qHTS assay to identify small molecule antagonists of the thyrotropin-releasing hormone receptor (TRHR) signaling pathway (AID 1346877; active = well fitted inhibition curve with a large enough effect in the repeat runs, not every such curve was filed as active; note: series mostly up to about 51 µM)
Summary of the method: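 In this cell-based calcium flux format, HEK293 cells expressing TRHR received test compound for 5 min before the agonist TRH (1 nM final). Dye loading lasted 2 h at 37 °C.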

[10] = molecular target: Thyrotropin-releasing hormone receptor (Homo sapiens) (UniProt P34981); experiment: qHTS assay to identify small molecule agonists of the thyrotropin-releasing hormone receptor (TRHR) signaling pathway (AID 1346891; calls by dose curve; note: series mostly up to about 58 µM)
Summary of the method: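 TRHR-expressing HEK293 cells were plated 18 h at 37 °C/5% CO2, loaded with calcium dye 2 h at 37 °C, then given compound in DMSO; fluorescence was read kinetically for 3 min at 1 s intervals.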
% is set by controls: 0 for no effect and ±100 for the full control effect.

Chain of Thyrotropin-releasing hormone receptor (Homo sapiens) (P34981 whole entry, looked up): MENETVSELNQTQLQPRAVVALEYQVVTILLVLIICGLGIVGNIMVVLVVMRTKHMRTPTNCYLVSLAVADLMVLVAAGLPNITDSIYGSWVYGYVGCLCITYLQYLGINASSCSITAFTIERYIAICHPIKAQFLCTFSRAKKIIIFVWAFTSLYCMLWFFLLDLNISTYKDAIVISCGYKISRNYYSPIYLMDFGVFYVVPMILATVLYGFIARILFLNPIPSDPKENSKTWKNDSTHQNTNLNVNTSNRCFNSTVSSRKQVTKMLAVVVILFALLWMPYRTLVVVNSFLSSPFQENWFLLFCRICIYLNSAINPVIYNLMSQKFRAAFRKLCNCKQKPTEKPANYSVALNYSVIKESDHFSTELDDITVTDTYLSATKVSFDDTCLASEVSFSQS
Chain of Progesterone receptor (Homo sapiens) (P06401 whole entry, looked up): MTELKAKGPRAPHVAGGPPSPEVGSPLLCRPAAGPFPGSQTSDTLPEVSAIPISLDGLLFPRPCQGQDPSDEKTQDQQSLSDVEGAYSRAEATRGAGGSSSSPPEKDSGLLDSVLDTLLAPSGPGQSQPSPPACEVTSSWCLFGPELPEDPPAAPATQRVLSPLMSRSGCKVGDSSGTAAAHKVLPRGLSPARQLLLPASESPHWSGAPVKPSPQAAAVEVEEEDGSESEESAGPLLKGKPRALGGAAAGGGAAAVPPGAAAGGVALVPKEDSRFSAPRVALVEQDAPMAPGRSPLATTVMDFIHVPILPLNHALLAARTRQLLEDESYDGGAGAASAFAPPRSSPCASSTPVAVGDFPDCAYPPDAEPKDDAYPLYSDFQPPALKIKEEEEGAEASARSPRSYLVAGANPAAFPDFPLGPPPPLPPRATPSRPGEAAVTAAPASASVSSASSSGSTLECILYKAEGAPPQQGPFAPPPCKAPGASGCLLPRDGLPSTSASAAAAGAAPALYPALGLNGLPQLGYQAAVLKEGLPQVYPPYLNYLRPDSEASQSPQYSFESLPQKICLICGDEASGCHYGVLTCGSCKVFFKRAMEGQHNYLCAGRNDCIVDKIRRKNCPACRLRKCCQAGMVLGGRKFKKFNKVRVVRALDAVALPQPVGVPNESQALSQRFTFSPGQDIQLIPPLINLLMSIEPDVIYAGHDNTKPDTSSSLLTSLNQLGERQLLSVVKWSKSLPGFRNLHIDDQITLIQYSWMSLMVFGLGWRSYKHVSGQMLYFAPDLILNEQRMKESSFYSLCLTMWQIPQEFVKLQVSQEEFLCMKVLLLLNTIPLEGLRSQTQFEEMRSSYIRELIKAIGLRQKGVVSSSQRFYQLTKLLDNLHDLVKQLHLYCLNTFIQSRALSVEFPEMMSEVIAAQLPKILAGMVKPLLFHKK

CO[C@@]1(NC(=O)C(C(=O)O)c2ccc(O)cc2)C(=O)N2C(C(=O)O)=C(CSc3nnnn3C)CO[C@@H]21 (stereo not given in full)
inactive: Potency [1] | Potency [2] | Potency [3] | Potency [4] | Potency [5] | outcome [6] | outcome [7] | outcome [8] | outcome [9] | Potency [10]

CC(C)(C#N)Nc1nc(Cl)nc(NC2CC2)n1
inactive: Potency [1] | Potency [2] | Potency [3] | Potency [4] | Potency [5] | outcome [6] | outcome [7] | outcome [8] | outcome [9] | Potency [10]

COc1cc(C(=O)OC(COCCC(C)C)CN2CCOCC2)cc(OC)c1OC (stereo not given)
inactive: Potency [1] | Potency [2] | Potency [3] | Potency [4] | Potency [5] | outcome [6] | outcome [7] | outcome [8] | outcome [9] | Potency [10]

CC(N)C12CC3CC(CC(C3)C1)C2 (stereo not given)
inactive: Potency [1] | Potency [2] | Potency [3] | Potency [4] | Potency [5] | outcome [6] | outcome [7] | outcome [8] | outcome [9] | Potency [10]

Cc1onc(-c2c(Cl)cccc2Cl)c1C(=O)Cl
inactive: Potency [1] | Potency [2] | Potency [3] | Potency [4] | Potency [5] | outcome [6] | outcome [7] | outcome [8] | outcome [9] | Potency [10]

COc1ccccc1OCC1CNC(=O)O1 (stereo not given)
inactive: Potency [1] | Potency [2] | Potency [3] | Potency [4] | Potency [5] | outcome [6] | outcome [8] | outcome [9] | Potency [10]

CO[Si](C)(OC)c1ccccc1
inactive: Potency [1] | Potency [2] | Potency [3] | Potency [4] | Potency [5] | outcome [6] | outcome [7] | outcome [8] | outcome [9] | Potency [10]

CCOC(=O)C1=NOC(c2ccccc2)(c2ccccc2)C1
inactive: Potency [1] | Potency [2] | Potency [3] | Potency [4] | Potency [5] | outcome [6] | outcome [7] | outcome [8] | outcome [9] | Potency [10]

CCCO[Si](OCCC)(OCCC)OCCC
inactive: Potency [1] | Potency [2] | Potency [3] | Potency [4] | Potency [5] | outcome [6] | outcome [7] | outcome [8] | outcome [9] | Potency [10]

CC/C=C\CCOC(C)OCC (stereo not given)
inactive: Potency [1] | Potency [2] | Potency [3] | Potency [4] | Potency [5] | outcome [6] | outcome [7] | outcome [8] | outcome [9] | Potency [10]

CCO[Si](OCC)(OCC)c1ccccc1
inactive: Potency [1] | Potency [2] | Potency [3] | Potency [4] | Potency [5] | outcome [6] | outcome [7] | outcome [8] | outcome [9] | Potency [10]

O=C(O)c1cc(C(=O)O)cc(C(=O)O)c1
inactive: Potency [1] | Potency [2] | Potency [3] | Potency [4] | Potency [5] | outcome [6] | outcome [7] | outcome [8] | outcome [9] | Potency [10]

c1ccc(CCc2ccccc2)cc1
inactive: Potency [1] | Potency [2] | Potency [3] | Potency [4] | Potency [5] | outcome [6] | outcome [7] | outcome [8] | outcome [9] | Potency [10]

CCN[C@@H]1C[C@H](N)[C@@H](OC2OC(CN)=CCC2N)[C@H](O)[C@H]1O[C@H]1OC[C@](C)(O)[C@H](NC)[C@H]1O (stereo not given in full)
inactive: activity change, negative = cytotoxicity [1] 7.38% [at 0.349 µM] | activation [2] 0.0091% [at 0.349 µM] | activity change, negative = inhibition [3] 9.29% [at 0.348 µM] | activity change, negative = cytotoxicity [4] 4.73% [at 0.348 µM] | activity change, negative = cytotoxicity [5] -2.08% [at 0.349 µM] | activity change, negative = cytotoxicity [7] -2.15% [at 0.29 µM] | activation [8] -2.06% [at 0.29 µM] | activity, negative = inhibition [9] 0.737% [at 0.194 µM] | activation [10] -0.947% [at 0.218 µM]

CC(C)COC(=O)c1ccc(N)cc1
inactive: Potency [1] | Potency [2] | Potency [3] | Potency [4] | Potency [5] | outcome [7] | outcome [8] | outcome [9] | Potency [10]

C=CC(=O)OCCCl
inactive: Potency [1] | Potency [2] | Potency [3] | Potency [4] | Potency [5] | outcome [7] | outcome [8] | outcome [9] | Potency [10]

Cc1ccccc1N=C(N)N=C(N)N
inactive: Potency [1] | Potency [2] | Potency [3] | Potency [4] | Potency [5] | outcome [7] | outcome [8] | outcome [9] | Potency [10]

CCCn1cc[n+](C)c1C
inactive: Potency [1] | Potency [2] | Potency [3] | Potency [4] | outcome [6] | outcome [7] | outcome [8]

CCOC(=O)OC(C)OC1=C(C(=O)Nc2ccccn2)N(C)S(=O)(=O)c2ccccc21 (stereo not given)
inactive: Potency [1] | Potency [2] | Potency [3] | Potency [4] | outcome [7] | outcome [8] | outcome [9] | Potency [10]
